Results from PubChem BioAssay (EPA / NIEHS).
Records with an inconclusive call do not appear. Calls of active or inactive are those of the source. Rule for the calls: active = hit-call score of the fitted dose curve at least 0.9, where 1 is the maximum; inconclusive = response in the unintended direction; inactive = score below 0.9.

What follows are compounds tested on zebrafish Peroxisome Proliferator-activated Receptor gamma (PPARg), gene 557037 (assay: ATG_zfPPARg_XSP1: Attagene TRANS-FACTORIAL Multi-Species (XSP1) HepG2 Assay for zebrafish Peroxisome Proliferator-activated Receptor gamma (PPARg) (AID 2283801)).
Procedure: ATG_XSP1_multi-species_TRANS is a cell-based, multiplexed assay created by modifying the existing Attagene TRANS-FACTORIAL system to include a panel of nuclear receptors from some or all the following species: human (Homo sapiens), mouse (Mus musculus), frog (Xenopus laevis), zebrafish (Danio rerio), chicken (Gallus gallus), and turtle (Chrysemys picta). The ECOTOX-FACTORIAL format uses HepG2, a human liver cell line, with measurements taken at 24 hours after chemical dosing in a 24-well plate. Xsp1 included 3 nM 6-alpha-fluorotestosterone to partially stimulate the androgen receptor.ATG_zfPPARg_XSP1 is one of 29 assay components measured or calculated from the ATG_XSP1_multi-species_TRANS assay. It is designed to make measurements of mRNA induction, a form of inducible reporter, as detected with fluorescence intensity signals by Reverse transcription polymerase chain reaction (RT-PCR) and Capillary electrophoresis technology.The assay endpoint ATG_zfPPARg_XSP1 was analyzed in the positive analysis fitting direction relative to DMSO as the negative control and baseline of activity. Using a type of inducible reporter, measures of mRNA for gain-of-signal activity can be used to understand the reporter gene at the transcription factor-level as they relate to the gene PPARg. Furthermore, this assay endpoint can be referred to as a primary readout, because this assay has produced multiple assay endpoints where this one serves a reporter gene function. To generalize the intended target to other relatable targets, this assay endpoint is annotated to the nuclear receptor intended target family, where the subfamily is non-steroidal.
Human liver HepG2 cells are transiently transfected with multiple reporter transcription units (MRTUs) in 6-well plates using FuGene 6 reagent (Roche; 3 ml FuGene/1 mg DNA). The MRTU constructs are regulated by a cis-regulating element (promoter). […] A major difference between the CIS and TRANS system is that in CIS activities of endogenous TFs are measured, whereas the TRANS assay evaluates changes in activities of exogenous, chimeric NR-Gal4 proteins. […] At the end of 24 hour incubation, total RNA was isolated using TriZol reagent (Invitrogen). The isolated RNA is then reverse-transcribed using oligo(dT) primer and Mo-MLV reverse transcriptase (Invitrogen) with DNAse I (Ambion) treatment for 30 min. The one-tenth of the produced cDNA was amplified by PCR using Taq DNA polymerase (Invitrogen) and two reporter sequence-specific primers. The PCR products were fluorescently labeled by primer extension with 6-arboxyfluorescein (6-FAM) 5'-labeled reporter sequence-specific primer (2 min at 95 C, 20 s at 68 C and 10 min at 72 C) and these products were digested with 5U of HpaI (New England Biolabs) for 2h at 37 C. The fragments were purified using Qiaquick PCR columns (Qiagen), analyzed on an ABI 3130xL genetic analyzer (Applied Biosystems) with peak positions identified by using a set of X-rhodamine (ROX)-labeled MapMarker1000 molecular weight standards (BioVentures). The raw capillary electrophoresis data was processed using Attagraph software (Attagene).

Structure (SMILES)	AC50	outcome
C#CCOS(=O)OC1CCCCC1Oc1ccc(C(C)(C)C)cc1 (configuration not stated)	129 µM (active)	
CCCC1COC(Cn2cncn2)(c2ccc(Cl)cc2Cl)O1 (configuration not stated)		inactive
CCCN(CCC)c1c([N+](=O)[O-])cc(S(N)(=O)=O)cc1[N+](=O)[O-]		inactive
CC(C)(C)c1ccc(CSc2cnn(C(C)(C)C)c(=O)c2Cl)cc1		inactive
OC(c1ccc(Cl)cc1)(c1cncnc1)c1ccccc1Cl (configuration not stated)	34.9 µM (active)	
CO/C=C(/C(=O)OC)c1ccccc1Oc1cc(Oc2ccccc2C#N)ncn1		inactive
CC(C)Oc1cc(-n2nc(C(C)(C)C)oc2=O)c(Cl)cc1Cl		inactive
C=CC1(C)OC(=O)N(c2cc(Cl)cc(Cl)c2)C1=O (configuration not stated)		inactive
COC(=O)N(OC)c1ccccc1COc1ccn(-c2ccc(Cl)cc2)n1		inactive
CCCCC(CC)COC(=O)c1ccccc1C(=O)OCC(CC)CCCC (configuration not stated)		inactive
CCCCOC(=O)c1ccccc1C(=O)OCCCC		inactive
CCOP(=S)(OCC)SCn1c(=O)oc2cc(Cl)ccc21		inactive
